± gives the standard deviation. The full ranking holds about 8,200 sequences; the median of “pre-steady-state target cleavage rate” is about 0.024, and the highest 2% start at about 1.3. For the sample, the highest values were picked, then their nearest neighbours and some sequences at random.
Test system: MIWI (PIWIL1) piRISC loaded with L1MC piRNA (30 nt)
Experiment: pre-steady-state target cleavage rate (min^-1); MIWI and MILI are mouse PIWI proteins and EfPiwi is from a freshwater sponge; tags in brackets are library labels; higher = faster piRNA-guided slicing of the target
Conditions: guide: L1MC piRNA 5'p-UAACUAAAUACUAUGCAAGCUGUAGGUCCU
Description: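 Cleave-'n-Seq: a library of target RNAs (target site embedded in constant flanks, ACAGCATTCCGCGTTAGTGATATCCG... 5' flank; DNA-blocked outside the site) at 0.1 nM was incubated with 1 nM active mouse MILI or MIWI piRISC (synthetic 5'-monophosphorylated piRNA guide) with or without 500 nM mouse GTSF1 at 33 °C for 1 min to 16 h. Uncleaved targets were sequenced and normalised to non-target controls, and the pooled three trials were fitted to a burst-and-steady-state model to give the pre-steady-state cleavage rate (min^-1; k3 is constrained to at most 1e-4). Sequence is the target site only; target names encode pairing extent (gX:gY) and contiguous / 1-mismatch / 2-mismatch / bulge geometry. Fits with R² ≤ 0 are excluded.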

[1] = auxiliary factor: 500 nM mouse GTSF1
[2] = auxiliary factor: none (no GTSF1)

| Sequence | pre-steady-state target cleavage rate [1] | pre-steady-state target cleavage rate [2] |
| --- | --- | --- |
| UGGACCUACAGCUUGCAUAUAUUUAGUUA | 0.429 ± 0.067 | 0.00298 ± 0.0022 |
| UCCUGCUACAACUUGCAUAGUAUUUAGUUA | 0.679 ± 0.044 | 0.0522 ± 0.0072 |
| UCCUGGAACAGCUUGGAUAGUAUUUACUUA | 0.0518 ± 0.0087 | 0.0182 ± 0.0036 |
| UCCUGGUUCAGCUUGCAUUGUAUUUAGUUA | 0.61 ± 0.028 | 0.0343 ± 0.01 |
| UCGACCACAGCUUGCAUAGUAUUUAGUUA | 1.22 ± 0.051 | 0.0643 ± 0.011 |
| AGGACCUACAGCUUGCAUAGUAUAUUCAAA | 0.419 ± 0.072 | – |
| AGGACCUACAGCUUGUAUAGUAUUUAGUUA | 1.6 ± 0.061 | 0.0803 ± 0.015 |
| UCCUCCUCACAGCUUGCAUAGUAUUUAGUUA | 1.49 ± 0.064 | 0.0662 ± 0.014 |
| UCCUCCUACUGCUUGGAUAGUAUUUAGUUA | 1.21 ± 0.04 | 0.0517 ± 0.0073 |
| AGGACCUACAGCUUGGAUAGUAUUUAGUAA | 1.02 ± 0.063 | 0.0552 ± 0.012 |
| UCCUCCUACAGCUUGCUUAGUAUUUAGUUA | 1.28 ± 0.06 | 0.0241 ± 0.0053 |
| UGGACCUACAGCUUGCAUAGCAUUUAGUUA | 0.379 ± 0.025 | 0.0275 ± 0.0061 |
| UCGACCUACAGCAUGCUUAGUAUUUAGUUA | 0.915 ± 0.057 | 0.0113 ± 0.0023 |
| UCCUGGUAUCAGCUUGCAUAGUAUUUAGUUA | 0.546 ± 0.06 | 0.062 ± 0.014 |
| CGGACCUACAGCUUGCAUAGUAUUUAGUUA | 0.743 ± 0.028 | 0.06 ± 0.0088 |
| UCCUGCUACAGCUUGCAUAGUAUAAUGUAA | 0.188 ± 0.038 | – |
| UCGACCUACAGCCUUGCAUAGUAUUUAGUUA | 1.28 ± 0.046 | 0.0668 ± 0.014 |
| AGGUCCUACAGCUUGCAUAGUAUUAAGUUA | 0.381 ± 0.034 | 0.054 ± 0.013 |
| UCCUGGAUCAGCUUGGAUAGUAUUUAGUUA | 0.775 ± 0.064 | 0.0476 ± 0.0092 |
| UGGACCUACAGCUUGCAUAGUAUUUAGUCA | 0.934 ± 0.05 | 0.0559 ± 0.011 |

| Sequence | pre-steady-state target cleavage rate [1] | pre-steady-state target cleavage rate [2] |
| --- | --- | --- |
| AGGACCUACAGCUCUGCAUAGUAUUUAGUUA | 1.56 ± 0.1 | 0.0543 ± 0.014 |
| UGGACCUUCAGCUUGCAUAGUAUUUAGUAA | 1.07 ± 0.064 | 0.0524 ± 0.011 |
| UCCUCCACAGCUUGCAUAGUAUUUAGUUA | 0.736 ± 0.027 | 0.0534 ± 0.011 |
| UGGACCUACAGCAAGCAUAGUAUUUAGUUA | 1.34 ± 0.1 | 0.00929 ± 0.0027 |
| AGGACCUACAGCAUGCAUACUAUUUAGUUA | 0.39 ± 0.023 | 0.0205 ± 0.0035 |
| UCGACCUGCAGCUUGCAUAGUAUUUAGUUA | 1.41 ± 0.072 | 0.0674 ± 0.013 |
| UCCUGGAACAGCUUGCAUAGUAUUUAGUAA | 0.685 ± 0.046 | 0.0337 ± 0.0083 |
| UCCUGGAUGUGCUUGCAUAGUAUUUUGAAA | 0.0177 ± 0.0092 | 0.00406 ± 0.0024 |
| UGGACCUAACAGCUUGCAUAGUAUUUAGUUA | 1.33 ± 0.061 | 0.0609 ± 0.01 |
| UCGAGCUACAGCUUGCAUAGUAUUUAGAAA | 0.407 ± 0.039 | 0.0061 ± 0.0023 |
| ACGACCUACAGCUUGCAUAGUAUUUAGUUA | 1.56 ± 0.064 | 0.0997 ± 0.017 |
| UCCUGCUACAGCAUGGAUAGUAUUUAGUUA | 1.13 ± 0.15 | 0.015 ± 0.0025 |
| UCGUACCUACAGCUUGCAUAGUAUUUAGUUA | 0.909 ± 0.034 | 0.0778 ± 0.016 |
| UCCUGGUACAGCUUGCAUAGUUAUUAGUAA | 0.0627 ± 0.017 | 0.00413 ± 0.0036 |
| UCCACCUACAGCUUGAAUAGUAUUUAGUUA | 1.01 ± 0.035 | 0.0277 ± 0.0053 |
| AGGACCUACACCUUGGAUAGUAUUUAGUUA | 0.817 ± 0.061 | 0.0497 ± 0.0086 |
| UCGACCUACAGCUUGGUUAGUAUUUAGUUA | 1.42 ± 0.058 | 0.00908 ± 0.0026 |
| UCCUCGAUCAGCUUGCAUAGUAUUUAGAAA | 0.422 ± 0.044 | 0.00569 ± 0.0022 |
| UCCUGGAUCAGCUUGUAUAGUAUUUAGUUA | 1.64 ± 0.1 | 0.0468 ± 0.012 |
| AGGACCUACAGGAAGCAUAGUAUUUAGUUA | 0.977 ± 0.08 | 0.0104 ± 0.0029 |

| Sequence | pre-steady-state target cleavage rate [1] | pre-steady-state target cleavage rate [2] |
| --- | --- | --- |
| UCGACCUACAACUUGCAUAGUAUUUAGUUA | 1.33 ± 0.041 | 0.0746 ± 0.015 |
| UCGACCUACAGCUUGCUUAGUAUUUAGUUA | 1.66 ± 0.074 | 0.0474 ± 0.01 |
| UCCACCUACAGCUUGCAUAGAAUUUACAAA | 0.308 ± 0.054 | – |
| AGGACCUAGUCCUUGCAUAGUAUUUACAAA | 0.256 ± 0.046 | 0.00328 ± 0.0019 |
| UCCUGCUACAGCUUGGUUAGUAUUUUCAAA | 0.00524 ± 0.0039 | – |
| UCCUCCUUCAGCUUGCAUAGUAUUUAGUAA | 0.717 ± 0.04 | 0.0202 ± 0.0041 |
| UGGACCAACUGCUUGCAUAGUAUUUAGUUA | 1.27 ± 0.055 | 0.0655 ± 0.011 |
| UCCUGCUACUGCUUGCUUAGUAUUUAGUUA | 0.49 ± 0.039 | 0.0208 ± 0.003 |
| UCGACCUUCAGCUUGCAAAGUAUUUAGUUA | 1.33 ± 0.045 | 0.0401 ± 0.0087 |
| UCGACCUACAGGUUGCAUAGUAUUUACUUA | 0.296 ± 0.04 | 0.025 ± 0.0051 |
| UGGACCUACUGCUUGCAUAGUAAUUAGUUA | 0.866 ± 0.04 | 0.033 ± 0.0084 |
| UGGACCUUCAGCUUGGAUAGUAUUUAGUUA | 1.59 ± 0.068 | 0.0597 ± 0.011 |
| UCCUCCUACAGCUGUGCAUAGUAUUUAGUUA | 1.18 ± 0.064 | 0.0204 ± 0.0047 |
| UCCUCCUACGCUUGCAUAGUAUUUAGUUA | 1.24 ± 0.045 | 0.0478 ± 0.0094 |
| UCCUGCUACAGCUUGCUUAGUAUUAAGUUA | 0.403 ± 0.038 | 0.00887 ± 0.0026 |
| AUGACCUACAGCUUGCAUAGUAUUUAGUUA | 1.06 ± 0.03 | 0.0859 ± 0.013 |
| UGGACCUACAGCUUGCAUAGUAUUAUAGUUA | 1.24 ± 0.062 | 0.052 ± 0.011 |
| AGGUCCUACAGCUUGCAUAGUAUUUAGUAA | 0.77 ± 0.055 | 0.0647 ± 0.012 |
| UCGAGGUACAGCUUGCAUAGUAUUUUCAAA | 0.278 ± 0.038 | 0.00215 ± 0.0021 |
